DT40 TDP1 CPT = DT40-hTDP1 cell growth loss with CPT; AID 686979; chicken DT40 Tdp1-/-;hTDP1 cells + 20 nM CPT, ATP luminescence, 48 h; 12% of 420,000 active; Potency, µM (titrated, usually from 46.2 µM), actives largely listed as inhibitors; further: nearly all actives have a fitted effect of over 55% in size
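Chicken DT40 Tdp1-/- cells stably complemented with human TDP1 were seeded at 400 cells/well in medium containing 20 nM camptothecin, exposed to pin-transferred compounds, and grown at 37 °C for at least 48 hr. Viability was read as ATP luminescence.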
TGFb inhibitor = TGF-b pathway inhibition; Potency, µM (series often up to 46.1 µM), most hits filed as inhibitors; HepG2 CAGA-GFP TGF-b/SMAD3 reporter, GFP fluorescence, 18 h; TGF-beta stimulated, 500 pg/mL final; 1.2% of 410,000 active; further: nearly all actives have a fitted effect of over 65% in size
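Smad-responsive CAGA-GFP expression was quantified in HEPG2 cells exposed to compounds and 500 pg/mL final TGF-beta for 18 h at 37 degrees C; unstimulated wells defined full inhibition.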
TDP1 cell noCPT = qHTS for Inhibitors of human tyrosyl-DNA phosphodiesterase 1 (TDP1): qHTS in cells in absence of CPT; DT40 Tdp1-/- hTDP1 cells, no CPT, ATP luminescence, 48 h; Potency, µM (top dose mostly 46.2 µM), hits mostly inhibitors; 15% of 420,000 active; AID 686978, 2013; further: nearly all actives have a fitted effect of over 55% in size
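Cells were dispensed at 400 per well, compounds added by pin tool, plates incubated ≥48 hr at 37 °C, then CellTiter-Glo added for 30 min at room temperature before luminescence reading. Line: DT40 Tdp1-/- complemented with hTDP1; camptothecin omitted.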
IL1B secr inh = inflammasome signaling inhibition, IL-1 beta readout | 4.7% of 360,000 active | activity change, % at 57.5 µM | THP-1 LPS/ATP IL-1B secretion, AlphaLISA, 16 h; hits give low values; in the data active means activity change below about -50%; inconclusive means mostly about -30% to -49%
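Secreted IL-1B measured by AlphaLISA bead assay after 16 h compound exposure of THP-1 cells; compounds (final up to 57.5 uM) added 1 h before LPS (250 ng/mL) and ATP (1.25 mM) stimulation; lower signal means less secretion.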
HepG2 tox = counter-screen for TGF-b inhibitors: cytotoxicity in HepG2 cells. HepG2 CAGA-GFP viability, ATP luminescence, 18 h. Potency, µM (highest dose often 46.1 µM), most hits filed as cytotoxic. 0.76% of 410,000 active. AID 588856
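HepG2 CAGA-GFP cells (1000/well, DMEM with 1% FBS) received compound, then TGF-beta at 500 pg/mL final, and were incubated 18 hours at 37 degrees C. Viability was read by CellTiter-Glo luminescence. Media-only wells were set as complete cell-killing and DMSO as no toxicity.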
TDP1 block = inhibitors of human tyrosyl-DNA phosphodiesterase TDP1. recombinant TDP1, AlphaScreen DNA substrate cleavage. Potency, µM (highest dose often 130 µM), usual class: inhibitors. 0.28% of 350,000 active. AID 485290; further: nearly all actives have a fitted effect of over 40% in size
Target sequence (Q9NUW8 whole entry, looked up): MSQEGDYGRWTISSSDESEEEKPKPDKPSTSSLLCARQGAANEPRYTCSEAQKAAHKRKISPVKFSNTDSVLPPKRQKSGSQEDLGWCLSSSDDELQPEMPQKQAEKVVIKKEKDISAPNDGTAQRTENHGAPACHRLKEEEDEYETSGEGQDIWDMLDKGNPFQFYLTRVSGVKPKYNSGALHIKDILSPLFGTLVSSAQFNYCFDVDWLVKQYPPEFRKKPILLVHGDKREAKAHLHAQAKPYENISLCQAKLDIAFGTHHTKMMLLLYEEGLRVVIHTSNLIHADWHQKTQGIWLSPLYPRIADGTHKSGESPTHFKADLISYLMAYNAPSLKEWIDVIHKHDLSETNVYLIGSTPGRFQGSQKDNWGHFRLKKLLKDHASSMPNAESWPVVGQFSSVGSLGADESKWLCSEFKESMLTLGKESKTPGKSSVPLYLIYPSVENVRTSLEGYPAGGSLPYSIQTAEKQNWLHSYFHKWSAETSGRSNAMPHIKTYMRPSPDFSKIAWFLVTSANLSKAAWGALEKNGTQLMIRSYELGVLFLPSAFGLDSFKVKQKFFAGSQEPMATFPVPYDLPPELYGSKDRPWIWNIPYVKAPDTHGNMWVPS
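Recombinant human Tdp1 (E. coli-expressed, 1 nM final) preincubated with compounds 15 min at room temperature, then 5'-biotin/3'-phosphotyrosine-FITC DNA substrate (15 nM final) added for 5 min. AlphaScreen beads (10 ug/ml final) added 10 min; cleavage lowers signal.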
Numbers stand for hits; [ ] = another dose, or the depositor's remark. An excerpt weighted towards active compounds, which were near 18% of everything screened. Unless noted, the call rests on the fitted dose curve; in most records, active means well fitted curve in the direction sought with a large enough effect; inconclusive means small, poorly fitted or top-dose-only effect, or another doubt; inactive means no such curve, though single readings can be large; an effect the other way counts as inactive or inconclusive.

Cc1snc(SCc2ccc(Cl)cc2)c1C#N was read as DT40 TDP1 CPT inactive, TGFb inhibitor inactive, TDP1 cell noCPT inactive, IL1B secr inh inactive and HepG2 tox inactive.
For CC(=O)c1c(N2CCN(C)CC2)[nH]c(-c2ccccc2)nc1=S the results were DT40 TDP1 CPT inconclusive, TGFb inhibitor inactive, TDP1 cell noCPT 16µM, IL1B secr inh inconclusive, HepG2 tox inactive and TDP1 block inactive.
Screening CCCCCc1ccc(C)cc1O returned DT40 TDP1 CPT inactive and TDP1 cell noCPT inactive.
Screening Cc1ccc(NC(=O)Cn2nnc3ccccc32)c(C)c1 returned DT40 TDP1 CPT inactive, TGFb inhibitor inactive, TDP1 cell noCPT inactive, IL1B secr inh inactive, HepG2 tox inactive and TDP1 block inactive.
`CCOc1cc(C(=S)N2CCC(O)CC2)ccc1OS(=O)(=O)c1ccc(Br)cc1` gave DT40 TDP1 CPT inconclusive, TGFb inhibitor inactive, TDP1 cell noCPT 18µM, IL1B secr inh -82, HepG2 tox inactive and TDP1 block inactive.
For Cc1ccc2nc(-c3ccsc3)c(NC3CCCC3)n2c1 the results were DT40 TDP1 CPT 10µM, TGFb inhibitor inactive, TDP1 cell noCPT 13µM, IL1B secr inh inactive, HepG2 tox inactive and TDP1 block inactive.
For Cc1ccc(CC2(c3ccccc3)NC(=O)NC2=O)cc1 (stereo not drawn) the results were DT40 TDP1 CPT inactive, TGFb inhibitor inactive, TDP1 cell noCPT inconclusive, IL1B secr inh inactive and HepG2 tox inactive.
`COc1ccc(N2N=NN(C(C)C)C2=C(Cl)c2nnnn2-c2ccc(OC)cc2)cc1` gave DT40 TDP1 CPT 5.8µM, TGFb inhibitor inconclusive, TDP1 cell noCPT 8.2µM and HepG2 tox inactive.
Screening NC(Cc1ccccc1)c1csc(Nc2ccc(C(=O)NCCCO)cn2)n1 (stereo not drawn) returned DT40 TDP1 CPT inconclusive, TGFb inhibitor inactive, TDP1 cell noCPT inconclusive, IL1B secr inh inactive and HepG2 tox inactive.
COc1cc(OC)c(S(=O)(=O)Nc2ccc(C)cn2)cc1NC(C)=O was read as DT40 TDP1 CPT inactive, TGFb inhibitor inactive, TDP1 cell noCPT inactive, IL1B secr inh inactive, HepG2 tox 10µM and TDP1 block inactive.
`COC(=O)C1=C(C(=O)OC)[C@@H]2N(Cc3ccccc3)c3ccccc3[C@@]23C[C@@H](C(=O)OC)N(S(=O)(=O)c2c(C)noc2C)C3=N1` gave TDP1 block inactive[21 µM].
For COc1cc(-c2nc3ccccn3c2NCc2ccccc2)ccc1SC1CCCCC1 the results were DT40 TDP1 CPT 26µM, TGFb inhibitor inconclusive, TDP1 cell noCPT inconclusive, IL1B secr inh inactive and HepG2 tox inactive.
CCCCc1cc2c(=O)c(C(=O)OC)c[nH]c2cc1OCc1ccccc1 was read as DT40 TDP1 CPT inactive and TDP1 cell noCPT inactive.
For Nc1c(-c2cccc(Cl)c2)cnn1-c1cccc(C(F)(F)F)c1 the results were DT40 TDP1 CPT inconclusive, TGFb inhibitor inconclusive, TDP1 cell noCPT 16µM, IL1B secr inh -61, HepG2 tox inactive and TDP1 block inactive.
For O=C(COC(=O)C1CC2C=CC1C2)Nc1cccc(S(=O)(=O)N2CCOCC2)c1 (stereo not drawn) the results were DT40 TDP1 CPT inactive, TGFb inhibitor inactive, TDP1 cell noCPT inactive, IL1B secr inh inactive and HepG2 tox inactive.
For Clc1ccc(-c2nc3c4ccccc4ccn3c2Cc2cccc(Cl)c2)cc1 the results were DT40 TDP1 CPT inconclusive, TDP1 cell noCPT 7.31µM and IL1B secr inh inactive.
For O=C(Cc1ccccc1)Nc1c(C(=O)N2CCN(c3ccc(F)cc3)CC2)oc2ccccc12 the results were DT40 TDP1 CPT 16µM, TGFb inhibitor inactive, TDP1 cell noCPT 26µM, HepG2 tox inactive and TDP1 block inactive.
For Cc1nnc(N2CCCC(C(=O)Nc3cccc(C(F)(F)F)c3)C2)c2nn(-c3ccccc3)c(C)c12 (stereo not drawn) the results were DT40 TDP1 CPT inconclusive, TGFb inhibitor inconclusive, TDP1 cell noCPT 21µM, HepG2 tox inactive and TDP1 block inactive.
COc1ccc(N2CCN(c3ncnc4onc(C)c34)CC2)cc1 was read as DT40 TDP1 CPT 21µM, TGFb inhibitor inactive, TDP1 cell noCPT 16µM, HepG2 tox inactive and TDP1 block inactive.
`O=C(Nc1ccc2c(c1)CCC2)c1cccs1` gave DT40 TDP1 CPT inactive, TGFb inhibitor inconclusive, TDP1 cell noCPT inactive, IL1B secr inh -63.4, HepG2 tox inactive and TDP1 block inactive.
Screening CCCOc1cccc(C2C(C(=O)c3ccc(C)o3)=C(O)C(=O)N2c2nc(C)c(C(C)=O)s2)c1 (stereo not drawn) returned DT40 TDP1 CPT inconclusive, TGFb inhibitor inactive, TDP1 cell noCPT 23.1µM, IL1B secr inh inactive, HepG2 tox inactive and TDP1 block inactive.
`COc1ccc(NC(=O)CSc2ccc3ccccc3c2)cc1S(=O)(=O)N1CCCCC1` gave DT40 TDP1 CPT 23.1µM, TGFb inhibitor inactive, TDP1 cell noCPT 16.4µM, IL1B secr inh inactive, HepG2 tox inactive and TDP1 block inactive.
For CN1CCCN(c2ncnc3scc(-c4ccc(F)cc4)c23)CC1 the results were DT40 TDP1 CPT inactive, TGFb inhibitor inactive, TDP1 cell noCPT inconclusive, IL1B secr inh inactive, HepG2 tox inactive and TDP1 block inactive.
`O=C(C1=C[C@@H](c2coc3ccccc3c2=O)C[C@@H](OCCCCO)O1)N1CCN(Cc2ccc3c(c2)OCO3)CC1` gave DT40 TDP1 CPT inconclusive, TGFb inhibitor inactive, TDP1 cell noCPT inconclusive, IL1B secr inh inactive, HepG2 tox inactive and TDP1 block inactive.
For Cc1cc(C)nc(NC(N)=NC(C)c2ccccc2)n1 (stereo not drawn) the results were DT40 TDP1 CPT inconclusive, TGFb inhibitor inconclusive, TDP1 cell noCPT 16.4µM, IL1B secr inh inconclusive, HepG2 tox inactive and TDP1 block inactive.
Screening Cc1ccc2nc(-c3ccc(F)cc3)c(CC3CCCCC3)n2c1 returned DT40 TDP1 CPT inconclusive, TDP1 cell noCPT inconclusive and IL1B secr inh inactive.

Screening results: PubChem BioAssay, National Center for Advancing Translational Sciences (NCATS)
